# Only some compounds are listed: those with a hit (about 3.8% of all), similar ones and a draw of the others.
# PrPC TRFRET = cell surface PrPC inhibition, primary TR-FRET screen; P04156; 370,000 compounds, 0.43% hits; TR-FRET read-out; inhibition, % at 13.8 µM; in the data active = inhibition above about 24%; note: 0% = median of the test wells and 100% = reference compound wells
# GDH-TPI inh = inhibits GDH-TPI coupling enzymes, artifact for Mtb FBA screen | GDH-TPI coupled enzyme counterscreen, NADH absorbance | inhibition, % at 4.8 µM | 360,000 compounds, 1.2% hits | AID 588335; in the data active = inhibition above about 30%;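 note: 0% = DMSO wells and 100% = wells lacking the enzyme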
# FBA Mtb inh = inhibits M. tuberculosis FBA enzyme | 360,000 compounds, 2.3% hits | P9WQA3 | inhibition, % at 1 µM | purified M. tuberculosis FBA, fluorescence read-out | AID 588726; in the data active = inhibition above about 27%;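 note: 0% = vehicle and 100% = reference inhibitor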
# Target sequence (P9WQA3 whole entry, looked up): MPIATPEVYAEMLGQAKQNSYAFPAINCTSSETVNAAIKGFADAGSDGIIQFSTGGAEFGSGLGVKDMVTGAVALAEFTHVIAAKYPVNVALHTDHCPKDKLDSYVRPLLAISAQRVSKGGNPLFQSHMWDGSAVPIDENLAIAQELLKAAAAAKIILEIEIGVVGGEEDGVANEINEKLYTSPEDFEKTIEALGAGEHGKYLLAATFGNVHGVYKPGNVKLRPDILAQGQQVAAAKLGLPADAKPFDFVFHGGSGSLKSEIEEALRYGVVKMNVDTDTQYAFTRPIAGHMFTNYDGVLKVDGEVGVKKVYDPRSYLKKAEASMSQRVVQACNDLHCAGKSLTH
# PrP UTR inh = suppresses PrP 5' UTR mRNA reporter expression; 340,000 compounds, 0.35% hits; inhibition, % (concentration not given with the values); cell-based PrP 5' UTR mRNA reporter, plate reader; in the data active = inhibition above about 52%; note: 0 = median of the neutral control wells
# Yp Topo-I inh = Y. pestis Topo-I inhibition via cleavage products. Y. pestis Topo-I cleavage product accumulation, plate reader. activity, % at 10 µM. 360,000 compounds, 0.064% hits. AID 504884; in the data active = activity above about 50%, passing the limit was not always enough
# Mtb hypoxia rep = inhibitors of hypoxia-regulated fluorescent reporter in Mycobacterium tuberculosis. M. tuberculosis hypoxia-regulated fluorescent reporter, fluorescence. fluorescence inhibition, % (test concentration not listed). 300,000 compounds, 0.1% hits. AID 1159583; in the data active = fluorescence inhibition mostly above about 23%, no sharp cut-off; inactive = mostly below about 17%
# Starred values were filed as active, the others as inactive; . = no result shown; + = active, no number.
SMILES,PrPC TRFRET,GDH-TPI inh,FBA Mtb inh,PrP UTR inh,Yp Topo-I inh,Mtb hypoxia rep
COc1cc(C=O)ccc1OS(=O)(=O)c1ccc(NC(C)=O)cc1,8.2,-3.3,-4.5,-18.9,0.0,6.9
CC(C)C(=O)Nc1ccc2nn(-c3ccc(F)cc3)nc2c1,.,9.6,91.5*,-80.0,-19.7,-1.6
C/C(=N\NC(=O)c1ccc(Cl)cc1)c1cccs1,3.2,41.5*,2.6,-87.3,-11.6,.
COC(=O)c1sc(NC(=O)c2ccco2)nc1C,0.0,40.8*,-1.2,-30.9,-6.0,8.0
C=C1C(=O)c2sccc2C(c2ccc(OC)c(OC)c2)C1COC(C)=O (stereo not drawn),96.3*,9.6,5.3,4.7,-1.1,.
N#Cc1c(N)n(-c2ccc(N)cc2)c2nc3ccccc3nc12,-25.0,0.5,-3.0,-5.3,-0.9,11.6
COc1ccccc1CNC(=O)c1cnc2sccn2c1=O,-3.0,36.5*,0.0,-73.3,1.4,2.5
CCOc1cc(/C=N/NC(=O)c2ccccc2OCc2ccc(F)cc2)ccc1O,-15.5,41.1*,5.9,-15.4,23.0,.
O=C(NN=Cc1ccccc1)c1ccc(NC(=O)c2ccc(F)cc2)cc1,.,.,.,.,.,-7.1
Cc1ccc(N2CCN(S(=O)(=O)c3c(C)nc4scc(C)n4c3=O)CC2)c(C)c1,-0.6,30.8*,-4.9,-27.4,33.0,6.1
CCOC(=O)/C(C#N)=C1/C=CN(c2ccc(C)cc2)C=N1,-31.1,43.3*,-6.0,-41.7,7.6,16.2
Cc1cc(C)cc(Cn2c3ccc(NC(=O)NCCc4cccs4)cc3c(=O)n2C)c1,15.1,4.0,171.1*,.,20.9,.
O=C(NN=Cc1ccccn1)c1ccc([N+](=O)[O-])cc1Cl,.,.,.,.,.,-4.4
C=CCSC1=NC(=Cc2ccc3c(c2)OCO3)C(=O)S1,.,.,.,.,.,5.2
COc1cc(C=NNC(=O)c2ccccn2)ccc1OC(=O)c1ccccc1Br,.,.,.,.,.,-10.9
COc1ccc(/C=C/c2cc(C(=O)O)c3ccccc3n2)cc1,-39.2,32.5*,3.1,71.3*,5.8,12.9
CC(C)CC(CO)N1CCN(Cc2ccc(O)cc2)CCC1=O (stereo not drawn),.,.,.,.,.,4.1
CC1(c2ccccn2)Nc2ccccc2-c2nc3ccccc3n21 (stereo not drawn),-3.5,23.0,111.8*,-90.8,-2.0,8.9
N#Cc1c(N)nc2c(c1-c1ccc(F)cc1)CCC2,-4.0,20.0,64.3*,-9.5,-2.4,11.8
CC1CCCN(Cc2c(O)ccc3c4c(c(=O)oc23)CCCC4)C1 (stereo not drawn),2.6,28.4,.,-15.8,7.8,17.8
Cc1ccc2nc(-c3cccnc3)oc2c1,4.0,-5.5,41.4*,-57.5,-7.4,0.9
O=C(CCCOc1ccccc1)Nc1cccc(S(=O)(=O)N2CCOCC2)c1,14.7,7.3,0.4,-5.0,8.1,-9.9
CCN1C(=O)/C(=C/N(C)C)c2ccccc21,4.3,37.3*,-0.8,2.3,10.0,4.5
CCCCn1c(NS(=O)(=O)c2ccc(C)cc2)c(S(=O)(=O)c2ccccc2)c2nc3ccccc3nc21,0.7,8.0,4.7,18.0,-5.0,.
CCOc1cc(/C=N/NC(=O)C(=O)N/N=C/c2ccc(O)c(OCC)c2)ccc1O,-6.9,51.2*,-3.1,-19.9,-3.5,.
SMILES,PrPC TRFRET,GDH-TPI inh,FBA Mtb inh,PrP UTR inh,Yp Topo-I inh,Mtb hypoxia rep
CN(C)c1ccc(/C=N/NC(=O)c2ccco2)cc1,3.0,47.4*,-3.2,-118.1,-5.8,.
Nc1nonc1-n1nnc(C(=O)NN=Cc2c[nH]c3ccccc23)c1-c1ccccc1,.,.,.,.,.,17.3
Cc1cccc(C(C)Nc2ccc([N+](=O)[O-])cn2)c1 (stereo not drawn),-13.2,31.0*,-6.6,-18.6,8.1,10.9
COc1ccc(-c2nc(-c3ccc(Br)o3)no2)cc1OC,-5.5,2.4,1.3,-59.7,-9.1,8.2
COc1cc(/C=C2\SC(N)=NC2=O)ccc1OCC(=O)Nc1ccc(C)cc1,-12.9,19.9,-0.6,7.7,37.9,53.4*
COCc1cc(C)c(C#N)c(=S)[nH]1,.,5.8,2.9,-15.2,-5.3,.
COc1ccc(/C=C/C(=O)c2ccc(OC)cc2OC)cc1,1.4,38.2*,4.6,-25.5,20.0,.
O=C(N/C(=C\c1ccc(Br)cc1)c1nc2ccccc2[nH]1)c1ccco1,9.5,47.2*,2.4,-37.9,9.9,2.1
O=c1oc2c(CN3CCOCC3)c(O)ccc2c2c1CCC2,0.7,0.0,+,-21.8,0.2,-0.5
COC(=O)C1=C(c2ccc(C(C)=O)cc2)CC2CCC1N2C(=O)N1CCC(O)CC1 (stereo not drawn),.,.,.,.,.,5.7

# Source: PubChem (several laboratories)
